Results published in PubChem BioAssay (NCATS).
Inconclusive results are not listed. Where a call stands in place of a potency, no number is given. Activity calls are given as the source filed them. Calls come from the whole dose curve; as a rule, active = well fitted curve in the direction sought with a large enough effect; inconclusive = small, poorly fitted or top-dose-only effect, or another doubt; inactive = no such curve, though single readings can be large; an effect the other way counts as inactive or inconclusive.

How the values were obtained:
[1] = qHTS for Activators of Parkin Expression: LOPAC Validation Assay (NLuc Reporter) (AID 720572)
In short: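 Parkin promoter-driven FLuc/NLuc neuronal reporter cells; 24 h plating, 7-pt dose response, 24 h at 37 C/5% CO2; FLuc then NanoLuc reagent, 10 min each, luminescence; DMSO/positive control normalized.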

[2] = qHTS for Activators of Parkin Expression: LOPAC Validation Assay (FLuc Reporter) (AID 720573)
In short: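 A neuronal cell line harbouring FLuc and NLuc reporters behind the Parkin promoter was exposed to compounds for 24 h. Firefly luciferase signal, measured after 10 min with detection reagent, was scaled to DMSO and positive-control wells.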

[3] = qHTS for compounds that reverse cellular toxicity of Amyloid beta (A-beta) peptide in yeast: LOPAC Validation Assay (AID 720559)
In short: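 Activity is expressed relative to DMSO and an equimolar ferric chloride/clioquinol mix. Compounds were pinned into medium with A-beta-expressing yeast, grown 48 hr at 30 C, then read by absorbance at 600 nm.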

Row | SMILES | Potency [1] | Potency [2] | outcome [3]
1 | NCC(O)C1CCCCCCC1 (centres undefined) | inactive | inactive | 
2 | O=C1NC(=O)c2cc(Nc3ccccc3)c(Nc3ccccc3)cc21 |  | inactive | inactive
3 | O=C(O)c1cccnc1C(=O)O | inactive | inactive | 
4 | CCCCS(=N)(=O)CC[C@H](N)C(=O)O (some centres undefined) | inactive | inactive | inactive
